This is part of a sample that, as a whole, favours compounds with a hit. Of some 83,000 tested, about 20% had one in any assay.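 Plates (96-well) were seeded with cells, treated with compound at one concentration, and incubated for 48 hours before percent growth was determined.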 A number with no mark means an inactive call. Active and inactive are the calls of the source. How the source made its calls: active means growth percent below 10; inactive means the rest.

Among the test systems are T-47D breast; BT-549 breast; MDA-MB-435 melanoma; SW-620 colon; MCF7 breast; HCT-116 colon; HCC-2998 colon; KM12 colon.
What all share (assay): NCI-60 one-dose screen, 48 h (100 = growth as untreated, 0 = no growth, -100 = all killed)
Common to all, as to details: 10 µM unless noted

In the case of `COc1cc2oc(-c3ccc(O)cc3)cc(=O)c2c(O)c1-c1c(OC)cc(O)c2c(=O)cc(-c3ccc(O)cc3)oc12`, the growth in the assay with T-47D breast is 82.8%; in the assay with BT-549 breast it was 46.7%; in the assay with MDA-MB-435 melanoma, 1.08% (active); with SW-620 colon, 25.2%; in the assay on MCF7 breast it was 38%; in the assay on HCT-116 colon it was 20.5%. Also, the results for the growth in the assay on HCC-2998 colon and in the assay on KM12 colon were 72.5% and 43.4%, respectively.

In the case of `O=S(=O)(NCCCNc1cc(-c2c(-c3cccc(O)c3)nc3sccn23)ccn1)c1cccc2ccccc12`, the growth in the assay on T-47D breast is 8.57% (active); in the assay with BT-549 breast, 25.5%; in the assay with MDA-MB-435 melanoma, 35.6%; in the assay with SW-620 colon it was 47.1%; in the assay with MCF7 breast, 35.4%; with HCT-116 colon it was 33.1%. Besides, the growth in the assay with HCC-2998 colon is 59.2%; with KM12 colon, 34.8%.

Turning to `COC1=C(C)C(=O)c2c(c(CCCl)c3n2CCC3O)C1=O` (stereo not drawn), the growth with T-47D breast is 81.2%; in the assay with BT-549 breast it was -30.4% (active); with MDA-MB-435 melanoma, -72.7% (active); in the assay on SW-620 colon, 8.6% (active); in the assay on MCF7 breast, -14.2% (active); with HCT-116 colon it was 9.41% (active). The growth was -39.1% (active) in the assay on HCC-2998 colon and 0.859% (active) in the assay with KM12 colon.

With `COc1cccc(/C=C2\C=C(c3ccccc3)N(Cc3ccccc3)C2=O)c1`, the growth is 59.8% in the assay on T-47D breast; 69.7% in the assay with BT-549 breast; -32.3% (active) with MDA-MB-435 melanoma; 43.5% with SW-620 colon; 32.5% with MCF7 breast; 48.3% in the assay on HCT-116 colon. Further, the growth in the assay with HCC-2998 colon was 66.6%; with KM12 colon, 53.4%.

Regarding `CCCCN(C)N=Nc1ccc(C(N)=O)cc1`, the growth was 113% with T-47D breast; 112% with BT-549 breast; 84.5% in the assay with MDA-MB-435 melanoma; 104% in the assay on SW-620 colon; 94% in the assay on MCF7 breast; 107% in the assay on HCT-116 colon. Moreover, the growth in the assay with HCC-2998 colon was 101%; in the assay on KM12 colon, 107%.

On to `CCN1C(=O)N(CC)C2Nn3c(s/c(=C4\C(=O)Nc5ccccc54)c3=O)=NC21` (stereo not drawn), for which the growth is 45.8% with T-47D breast; 65.3% with BT-549 breast; -51% (active) with MDA-MB-435 melanoma; 27.6% in the assay with SW-620 colon; 29.1% in the assay on MCF7 breast; 31.8% in the assay with HCT-116 colon. In addition, the growth is 88% with HCC-2998 colon and 33% in the assay with KM12 colon.

On to `COc1ccc(OC)c(/C=C2\Oc3cc(OCCN4CCC(Cc5ccccc5)CC4)ccc3C2=O)c1`, for which the growth in the assay on T-47D breast is 63.1%; in the assay on BT-549 breast it was 89.8%; in the assay with MDA-MB-435 melanoma, 87.3%; in the assay with SW-620 colon, 74.5%; in the assay with MCF7 breast, 77.3%; with HCT-116 colon, 73%. Moreover, the figures for the growth in the assay on HCC-2998 colon and in the assay on KM12 colon were 19.7% and 92.9%, respectively.

Turning to `O=C(/C=C/c1sc(Cl)nc1Cl)c1ccc(F)cc1`, the growth in the assay with T-47D breast is 83.7%; with BT-549 breast it was 103%; with MDA-MB-435 melanoma, 101%; in the assay with SW-620 colon, 24.7%; with MCF7 breast, 14.4%; with HCT-116 colon, 39.4%. The growth is 30.4% in the assay with HCC-2998 colon and 60.8% in the assay on KM12 colon.

As to `COc1cc2cc(Oc3ccc(NC(=O)Nc4cc(C(F)(F)F)cc(C(F)(F)F)c4)cc3)c(C)nc2cc1OCCN1CCOCC1`, the growth in the assay on T-47D breast was 26.1%; in the assay with BT-549 breast, 68.1%; in the assay with MDA-MB-435 melanoma it was 22.3%; in the assay on SW-620 colon it was 20.3%; in the assay on MCF7 breast it was 7.15% (active); with HCT-116 colon it was 10.3%. The growth in the assay on HCC-2998 colon was 38.6%; with KM12 colon, 13.3%.

With `COc1ccc(C2CC(c3ccc(Nc4nc(Nc5ccc(F)cc5)nc(Nc5ccc(Cl)cc5)n4)cc3)=NN2C(C)=O)cc1` (stereo not drawn), the growth was 72.5% in the assay with T-47D breast; 143% in the assay on BT-549 breast; 97.1% in the assay on MDA-MB-435 melanoma; 109% with SW-620 colon; 105% in the assay with MCF7 breast; 94.6% in the assay on HCT-116 colon. In addition, the figures for the growth with HCC-2998 colon and with KM12 colon were 99.7% and 135%, respectively.

Turning to `CCc1ccc(Oc2c(-c3ccc(OCCc4cccc(C(F)(F)F)c4)cc3O)n[nH]c2C(F)(F)F)cc1`, the growth was 6.59% (active) in the assay on T-47D breast; 86.5% in the assay with BT-549 breast; 27.1% with MDA-MB-435 melanoma; 14.7% in the assay on SW-620 colon; 27.8% with MCF7 breast; 0% (active) with HCT-116 colon. In addition, the figures for the growth with HCC-2998 colon and with KM12 colon were 89.4% and 46.4%, respectively.

Consider `COc1cc(C(=O)c2cnc(-c3c[nH]c4cccc(C)c34)[nH]2)cc(OC)c1OC`, for which the growth with T-47D breast is 52.2%; in the assay on BT-549 breast, 38.3%; with MDA-MB-435 melanoma, -43.5% (active); with SW-620 colon it was 18%; with MCF7 breast it was 17.7%; in the assay with HCT-116 colon, -10.4% (active). Besides, the figures for the growth in the assay with HCC-2998 colon and with KM12 colon were 20.1% and 0.911% (active), respectively.

For `S=C(c1cccs1)N1CCN(c2cccc(Cl)c2)CC1`, the growth with T-47D breast was 82.6%; in the assay with BT-549 breast, 59.3%; with MDA-MB-435 melanoma, 108%; with SW-620 colon, 103%; with MCF7 breast, 96.9%; in the assay with HCT-116 colon, 83.9%. Moreover, the growth in the assay on HCC-2998 colon is 110%; in the assay with KM12 colon it was 102%.

Regarding `O=C1c2cccc3cccc(c23)C(=O)N1Nc1nc(N2CCOCC2)nc(N2CCN(c3ccccc3)CC2)n1`, the growth in the assay with T-47D breast is 37.3%; in the assay on BT-549 breast it was 37.8%; in the assay on MDA-MB-435 melanoma, -12.6% (active); in the assay on SW-620 colon it was 32.6%; in the assay with MCF7 breast, 17.9%; with HCT-116 colon it was 31.2%. In addition, the growth with HCC-2998 colon is 77.6%; in the assay with KM12 colon it was 48.5%.

In the case of `Cc1ccc2c(-c3cc(-c4ccccc4)nc(N)c3C#N)cc(=O)oc2c1`, the growth in the assay on T-47D breast is 86%; in the assay with BT-549 breast, 75.8%; in the assay on MDA-MB-435 melanoma it was 106%; with SW-620 colon it was 107%; with MCF7 breast, 100%; in the assay with HCT-116 colon, 87.1%. The growth in the assay on HCC-2998 colon was 96.4%; in the assay with KM12 colon it was 97.4%.

As to `COc1ccc(-c2c(C(=O)NS(C)(=O)=O)n(Cc3cccc(C(F)(F)F)c3)c3ccccc23)cc1`, the growth was 87.7% in the assay on T-47D breast; 92.3% in the assay with BT-549 breast; 97.3% with MDA-MB-435 melanoma; 95.4% in the assay with SW-620 colon; 91.4% in the assay with MCF7 breast; 84.5% in the assay with HCT-116 colon. Besides, the growth in the assay on HCC-2998 colon is 108%; in the assay with KM12 colon, 92.8%.

For the origin of these results see PubChem BioAssay (NCI).
